Laboratory results taken from the supplement of paper PMC10121225.
Counter-ions that a name gives are not always drawn.

Test system: hN + hpA co-culture (H1 iNGN2 human neurons + human primary astrocytes)
Assay: presynaptic density (SYNAPSIN1 puncta per MAP2 neurite area), Z-score vs DMSO controls; higher = more presynaptic puncta (synapse-promoting)
Details: 3 µM; 72 h
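Also: immunostained co-cultures imaged by high-content microscopy, Z-score per plate against mean and SD of 0.1% DMSO wells, compounds added on differentiation day 18, analysed day 21.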

Structure (SMILES) | presynaptic density (Z-score)
O=C1CC[C@@]2(O)[C@H]3Cc4ccc(O)c5c4[C@@]2(CCN3CC2CC2)[C@H]1O5 [Naltrexone HCl] | 1.84
CN1CCCCC1Cn1cc(C(=O)c2cc([N+](=O)[O-])ccc2I)c2ccccc21 (centres undefined) | -0.667
O=C(O[C@H]1C[C@H]2CC[C@@H](C1)[N+]21CCCC1)C(O)(c1ccccc1)c1ccccc1 [Trospium chloride] | -0.748
O=C(O)CNC(=O)c1c(O)c2ccccc2n(Cc2ccccc2)c1=O | 0.0398
CCN(CC)C(=O)c1ccc(C2=CC3(CCNCC3)Oc3cccc(O)c32)cc1 | -0.78
C=C1C[C@@H]2[C@H](CC[C@]3(C)C(=O)CC[C@@H]23)[C@@]2(C)C=CC(=O)C=C12 [Exemestane] | 0.646
O=c1[nH]c2ccc(Cl)cc2c(N[C@@H]2CN3CCC2CC3)c1-c1nc2ccccc2[nH]1 | -2.58
C[C@@H]1O[C@@H](O[C@H]2C[C@@H](O)[C@]3(CO)[C@H]4[C@H](O)C[C@]5(C)[C@@H](C6=CC(=O)OC6)CC[C@]5(O)[C@@H]4CC[C@]3(O)C2)[C@H](O)[C@H](O)[C@H]1O [Ouabain] | -1.54
COc1ccc(C(=O)N2CCCC2=O)cc1 [Aniracetam] | 0.286
Cn1cc(C2=C(c3cn(C4CCN(Cc5ccccn5)CC4)c4ccccc34)C(=O)NC2=O)c2ccccc21 [Enzastaurin] | 0.0046
C[C@@]12N[C@@H](Cc3ccccc31)c1ccccc12 [(-)-MK 801 maleate] | -0.122
Cc1cc(SCc2sc(-c3ccc(C(F)(F)F)c(F)c3)nc2C)ccc1OCC(=O)O | 0.227
N[C@@H]1C[C@H]1c1ccccc1 [Tranylcypromine (2-PCPA) HCl] | 0.259
Cc1sc2c(c1C)C(c1ccc(Cl)cc1)=N[C@@H](CC(=O)OC(C)(C)C)c1nnc(C)n1-2 | 2.8
CCC(COC(=O)c1cc(OC)c(OC)c(OC)c1)(c1ccccc1)N(C)C (centres undefined) | 0.31
CCc1c(C(=O)C(N)=O)c2c(OCC(=O)O)cccc2n1Cc1ccccc1 | 0.584
CC[C@@H]1/C=C/C=C/C[C@H](C)[C@H](O)[C@](C)(O)C(=O)[C@H](C)[C@@H](O)[C@H](C)C(=O)[C@H](C)[C@@H](O)[C@H](C)/C=C/C(=O)O[C@H]2[C@@H](C)[C@@H](CC1)O[C@@]1(CC[C@@H](C)[C@@H](C[C@H](C)O)O1)[C@@H]2C [Oligomycin A] | -1.28
C[C@](O)(COc1ccc(C#N)cc1)C(=O)Nc1ccc(C#N)c(C(F)(F)F)c1 | -0.892
O=[N+]([O-])C=Cc1ccc2c(c1)OCO2 [MNS (3,4-Methylenedioxy-Œ≤-nitrostyrene] | -0.543
CC(=O)O[C@H]1C[C@@H]2CC[C@@H]3[C@H](CC[C@@]4(C)[C@H]3C[C@H]([N+]3(C)CCCCC3)[C@@H]4OC(C)=O)[C@@]2(C)C[C@@H]1[N+]1(C)CCCCC1 [Pancuronium dibromide] | -0.361
CN1CCc2cc3c(cc2C1C1OC(=O)c2c1ccc1c2OCO1)OCO3 (single isomer, unassigned; (+)) [(+)-Bicuculline] | -0.322
Cc1cc2c(C(C)C)c(O)c(O)c(C=O)c2c(O)c1-c1c(C)cc2c(C(C)C)c(O)c(O)c(C=O)c2c1O | -4.31
CCOC(=O)c1cncn1[C@H](C)c1ccccc1 [Etomidate] | 0.377
CCCN1CCO[C@@H]2c3cc(O)ccc3OC[C@H]21 | 0.0588
